Assay outcomes: PubChem BioAssay, several laboratories
Sampled rows, rich in hits. Any-hit rate of the full collection: about 12%.
ROMK mod = modulates human ROMK potassium channel activity | Tet-inducible ROMK, thallium flux fluorescence; actives lie on both sides | P48048 | AID 1918 | 2% of 130,000 active | B-score at 10 µM;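 active = signal ratio slope over the read window, or its plate-corrected B-score, at least 3 SD from the plate mean, either direction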;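 note: B-score of the F/F0 ratio slope over 7 to 12 s after thallium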
L major viab = reduces viability of Leishmania major promastigotes; resazurin fluorescence viability; inhibition, % at 10 µM; 9% of 200,000 active; in the data active = inhibition above about 50%;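 note: promastigotes grown with compound for 44 hours at 28 °C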
WT yeast gro inh = growth inhibition of WT yeast, mitochondrial fusion screen; mitochondrial fusion phenotypic screen, WT strain; inhibition, % at 10 µM; 2.1% of 190,000 active; AID 1362; in the data active = inhibition above about 58%; tested in S. cerevisiae
Calpain2 inh = blocks pig calpain II enzyme activity | purified calpain II, fluorogenic peptide substrate, 30 min | inhibition, % at 16 µM | 0.37% of 220,000 active | AID 1236;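 active = inhibition above about 50%, limit read from the data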
Cl transport mod = KCC2 (human) Cl- transport modulation; Q9H2X9; KCC2 cells, thallium flux FluoZin-2 fluorescence; B-score of Tl+ flux slope (higher = more flux/activation; lower = inhibition) at 10 µM; 2.2% of 190,000 active;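 active = thallium flux slope and its plate-corrected score both differing from the plate sample mean at a set confidence after two filtering rounds, in either direction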;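 note: slope of fluorescence scaled to starting intensity during 10 to 20 s after thallium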
Target sequence (Q9H2X9 whole entry, looked up): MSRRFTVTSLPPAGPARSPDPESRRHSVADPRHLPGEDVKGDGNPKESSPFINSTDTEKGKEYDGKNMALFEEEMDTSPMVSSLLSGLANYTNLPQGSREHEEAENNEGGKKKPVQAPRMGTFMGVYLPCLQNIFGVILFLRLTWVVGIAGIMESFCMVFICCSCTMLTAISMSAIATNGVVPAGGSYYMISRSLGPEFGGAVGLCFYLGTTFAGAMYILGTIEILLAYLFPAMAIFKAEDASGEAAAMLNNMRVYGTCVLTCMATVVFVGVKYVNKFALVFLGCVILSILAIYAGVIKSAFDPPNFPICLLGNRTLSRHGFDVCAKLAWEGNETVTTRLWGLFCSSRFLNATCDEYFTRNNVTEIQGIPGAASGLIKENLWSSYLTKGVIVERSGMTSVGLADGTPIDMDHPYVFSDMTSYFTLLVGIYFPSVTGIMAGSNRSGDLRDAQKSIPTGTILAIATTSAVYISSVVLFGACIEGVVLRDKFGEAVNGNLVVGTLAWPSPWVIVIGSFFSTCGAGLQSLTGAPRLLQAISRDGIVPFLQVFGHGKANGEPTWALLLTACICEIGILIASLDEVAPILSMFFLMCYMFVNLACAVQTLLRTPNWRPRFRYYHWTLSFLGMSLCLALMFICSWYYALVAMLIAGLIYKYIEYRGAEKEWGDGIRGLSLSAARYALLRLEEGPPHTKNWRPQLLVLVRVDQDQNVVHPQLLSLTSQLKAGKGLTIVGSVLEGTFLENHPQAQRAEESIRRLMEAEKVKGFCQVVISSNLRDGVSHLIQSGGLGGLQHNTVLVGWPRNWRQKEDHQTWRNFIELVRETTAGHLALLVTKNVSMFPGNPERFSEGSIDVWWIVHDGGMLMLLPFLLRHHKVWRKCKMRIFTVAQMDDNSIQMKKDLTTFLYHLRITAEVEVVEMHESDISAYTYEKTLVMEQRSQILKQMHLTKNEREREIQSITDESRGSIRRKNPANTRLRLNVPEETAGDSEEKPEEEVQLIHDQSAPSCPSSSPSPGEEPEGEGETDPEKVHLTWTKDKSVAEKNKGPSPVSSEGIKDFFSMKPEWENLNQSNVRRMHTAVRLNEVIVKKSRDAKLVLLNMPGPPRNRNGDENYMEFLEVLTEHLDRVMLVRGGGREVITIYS
Numbers stand for hits; . = inactive; / = not tested or not shown.

SMILES	ROMK mod	L major viab	WT yeast gro inh	Calpain2 inh	Cl transport mod
CCc1nnc(NC(=O)CN2C(=O)/C(=C/c3ccc(OC)c(OC)c3)SC2=S)s1	.	.	.	.	.
CN1C(=S)SC(C)(C)C1(C)NO (stereo not drawn)	/	.	65	.	/
COc1cc(C(C[N+](=O)[O-])c2c(-c3ccccc3)cc3ccccn23)cc(OC)c1OC (stereo not drawn)	.	92.6	.	.	.
O=C1CSC(=S)N1/N=C/c1ccc(Cl)c([N+](=O)[O-])c1	/	/	/	.	.
O=C(NCC(c1ccco1)N1CCN(c2ccc(F)cc2)CC1)OCc1ccccc1 (stereo not drawn)	/	.	.	.	.
CCOC(=O)N1CCC(N2CCN(Cc3ccc(F)c(F)c3)C(CCO)C2)CC1 (stereo not drawn)	.	84.0	.	.	.
Cc1ccc2c(c1)sc[n+]2Cc1ccccc1	/	.	.	.	.
CCOC(=O)c1ccc(NC(=O)N2CCN(C(=O)C3CCCO3)CC2)cc1 (stereo not drawn)	.	.	.	.	.
Cc1ccc(-c2cn(-c3ccccc3)c(SCC(=O)NC3CCS(=O)(=O)C3)n2)cc1C (stereo not drawn)	.	86	.	.	12
Cc1cc(N/N=C/c2ccccc2[N+](=O)[O-])nc(-n2nc(C)cc2C)n1	/	/	/	.	/
Cc1ccc(CN2C(=O)c3ccccc3NC23CCN(Cc2ccccc2)CC3)cc1	/	96.1	.	.	.
CC(CCc1ccccc1)NC(=O)CN1CCN(c2ccc(O)cc2)CC1 (stereo not drawn)	.	64	.	.	.
CCOC(=O)c1ccc(NC(=S)NCCC2=CCCCC2)cc1	/	.	.	.	.
C(=N\n1cnc2ccccc21)/c1cccnc1	.	.	.	.	.
Cc1ccc(NC(=O)NC2CCCCC2)cc1Cl	/	.	.	.	/
Cc1cc(C)c(C(=O)CSc2nc(C)cc(C)c2C(N)=O)c(C)c1	/	.	.	.	.
COc1ccccc1CN(Cc1cc2c(C)ccc(C)c2[nH]c1=O)Cc1nnnn1Cc1ccco1	/	100	.	.	.
NS(=O)(=O)c1ccc(N2N=C(c3ccc(Br)cc3)CC2c2ccc(F)cc2)cc1 (stereo not drawn)	/	95	92	.	.
COc1ccc(NC(=O)CCCn2c(=O)c3sccc3n(Cc3ccc(C)cc3C)c2=O)cc1	.	.	.	.	.
CCOC(=O)C1=C(O)/C(=C/c2cccc(OC)c2O)N=C1C	.	63	.	.	.
O=C1C(Cl)=C(NCCN2CCCCC2)C(=O)c2ccccc21	.	99	.	.	.
CCOC(=O)N1CCN(C(=O)CSc2ccc3nnc(-c4cccnc4)n3n2)CC1	.	.	.	.	.
COc1cccc(NC(=O)COC(=O)c2nc(Cl)ccc2Cl)c1	.	.	.	.	.
N=c1c2c(n(Cc3ccc(Cl)cc3)c3c1CCC3)CCC2	/	99	62	.	.
O=C(NC1CCN(C(=O)N2c3ccccc3Sc3ccccc32)CC1)c1ccco1	/	.	.	.	.
SMILES	ROMK mod	L major viab	WT yeast gro inh	Calpain2 inh	Cl transport mod
CN(C)CCNC(=O)c1cc2c(s1)-c1ccccc1OC2	/	91	.	.	.
CCOC(=O)C(=NCCCN(C)C)NNc1ccc(Br)cc1	/	66.7	.	.	.
CCN(CC)CCNc1ncnc2c1sc1nc(N3CCCC3)c3c(c12)CC(C)(C)OC3	.	100	.	.	.
COc1ccc(Cc2nnc(NC(=O)CSc3ccccc3)s2)cc1OC	.	51.3	.	.	.
CC(C)OC(=O)c1cccnc1N1CCN(c2cccc(Cl)c2)CC1	.	.	73	.	.
O=C(Nc1ccc2c(c1)OCO2)c1cc(C2CC2)on1	/	52.0	.	.	.
O=C(Nc1cc(Sc2nc3ccccc3s2)cc([N+](=O)[O-])c1)c1ccccc1	/	99.7	.	.	.
COCCCn1c(=S)[nH]c2ncccc2c1=O	/	.	.	.	.
c1ccc(C(c2nnnn2C2CCCC2)N2CCN(c3nc4ccccc4s3)CC2)cc1 (stereo not drawn)	/	95	.	.	.
O=C(N/N=C/c1cccc(Oc2ccccc2)c1)c1ccccc1Br	.	95.5	.	.	.
OC(COc1ccccc1CNCc1cccnc1)CN1CCc2ccccc2C1 (stereo not drawn)	.	.	.	.	.
CCN(CCCNC(=O)c1ccc(N2CCCC2=O)cc1)c1cccc(C)c1	/	79	.	.	/
COc1ccc(Oc2c(C)oc3c(CN4CCOCC4)c(O)ccc3c2=O)cc1	/	.	.	.	.
CCN(CC)Cc1ccccc1Sc1ccccc1	/	94	.	.	.
CSc1nc(-c2ccccc2)nc(NC(=O)C(C)C)c1C(C)=O	.	.	.	.	.
COC(=O)c1ccc(CN2CCN(C3CCCC3)C(CCO)C2)cc1 (stereo not drawn)	/	56	.	.	/
Cc1ccc(S(=O)(=O)c2c(N)n(CCN3CCOCC3)c3nc4ccccc4nc23)cc1C	/	.	.	.	.
O=C(Nc1cc(F)cc(F)c1)c1ccc(NCCCN2CCCCCC2)c([N+](=O)[O-])c1	.	91	.	.	.
CCNC(=O)Cc1c(OC)ccc2cc(Br)ccc12	.	.	.	.	.
O=C(c1ccc2c(=O)n3c(nc2c1)CCCCC3)N1CCN(C(c2ccccc2)c2ccccc2)CC1	.	.	.	.	.
Fc1ccc(-c2csc3[n+]2CCS3)cc1	.	.	70	.	.
Oc1ccc(/C=N/n2c(-c3ccco3)csc2=Nc2cccnc2)c(O)c1	.	99	.	.	.
CCN(CC)S(=O)(=O)c1ccc(N2CCOCC2)c(NC(=O)CC23CC4CC(CC(Br)(C4)C2)C3)c1	.	50.8	.	.	.
COC(=O)CCN1CCN(S(=O)(=O)c2ccccc2Br)CC1	.	.	.	.	.
CC(Sc1nc(N(C)C)nc(N2CCOCC2)n1)C(=O)Nc1ccccc1 (stereo not drawn)	.	62.7	.	.	.
SMILES	ROMK mod	L major viab	WT yeast gro inh	Calpain2 inh	Cl transport mod
CCOc1ccc(C(=O)NCC(=O)OCC(=O)N2CCCC2)cc1	.	.	.	.	.
O=C(/C=C/c1ccc2c(c1)OCO2)c1ccco1	/	.	.	.	.
CC(C)NC(=O)C1CCN(C2CCN(C(=O)c3cc4c(s3)CCCCC4)CC2)CC1	.	89.3	.	.	.
O=C1CC(c2ccc(O)cc2)Oc2cc(O)cc(O)c21 (stereo not drawn)	/	.	.	.	.
CC(C)n1nc(C(=O)Nc2nnc(SCc3c(Cl)cccc3Cl)s2)c2ccccc2c1=O	.	.	.	.	/
Cc1ccc(Nc2cc(C)nc(NCc3ccccc3)n2)cc1	.	100.4	.	.	.
CCn1c(-c2ccccc2)c(C(=O)CC#N)c2ccccc21	.	.	.	.	.
CCOc1cc(/C=C/C(=O)Nc2ccc(C(=O)NCCN(CC)CC)cc2)ccc1OCC(C)C	.	53	.	.	.
CC(C)(C)CC(=O)O/N=C(\N)c1ccncc1	.	.	.	.	.
O=C(CN1C(=O)c2ccccc2C1=O)NNC1=NS(=O)(=O)c2ccccc21	.	61	.	.	.
OC1(c2ccccc2)CCN(Cc2ccccc2)CC1	.	83	.	.	.
O=C(c1ccc(CSc2ccc(Cl)cc2)cc1)N1CCCC1	.	.	.	.	.
